In publication PMC4336329 (PLoS ONE, 2015):
Out of some 310,000 compounds screened, about 14,000 (4.5%) showed an effect of 50% or more. The effect is printed as a negative number. The sample as a whole holds a higher share of strong results than the screen did.

Molecular target: human ether-à-go-go-related gene (hERG) potassium channel (human, UniProt Q12809)
Assay: primary screen, population patch clamp on CHO cells stably expressing hERG; higher = less effect of the substance
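Further: peak tail current of the secondary pulse compared with the same well before compound.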

Chain of human ether-à-go-go-related gene (hERG) potassium channel (Q12809 whole entry, looked up): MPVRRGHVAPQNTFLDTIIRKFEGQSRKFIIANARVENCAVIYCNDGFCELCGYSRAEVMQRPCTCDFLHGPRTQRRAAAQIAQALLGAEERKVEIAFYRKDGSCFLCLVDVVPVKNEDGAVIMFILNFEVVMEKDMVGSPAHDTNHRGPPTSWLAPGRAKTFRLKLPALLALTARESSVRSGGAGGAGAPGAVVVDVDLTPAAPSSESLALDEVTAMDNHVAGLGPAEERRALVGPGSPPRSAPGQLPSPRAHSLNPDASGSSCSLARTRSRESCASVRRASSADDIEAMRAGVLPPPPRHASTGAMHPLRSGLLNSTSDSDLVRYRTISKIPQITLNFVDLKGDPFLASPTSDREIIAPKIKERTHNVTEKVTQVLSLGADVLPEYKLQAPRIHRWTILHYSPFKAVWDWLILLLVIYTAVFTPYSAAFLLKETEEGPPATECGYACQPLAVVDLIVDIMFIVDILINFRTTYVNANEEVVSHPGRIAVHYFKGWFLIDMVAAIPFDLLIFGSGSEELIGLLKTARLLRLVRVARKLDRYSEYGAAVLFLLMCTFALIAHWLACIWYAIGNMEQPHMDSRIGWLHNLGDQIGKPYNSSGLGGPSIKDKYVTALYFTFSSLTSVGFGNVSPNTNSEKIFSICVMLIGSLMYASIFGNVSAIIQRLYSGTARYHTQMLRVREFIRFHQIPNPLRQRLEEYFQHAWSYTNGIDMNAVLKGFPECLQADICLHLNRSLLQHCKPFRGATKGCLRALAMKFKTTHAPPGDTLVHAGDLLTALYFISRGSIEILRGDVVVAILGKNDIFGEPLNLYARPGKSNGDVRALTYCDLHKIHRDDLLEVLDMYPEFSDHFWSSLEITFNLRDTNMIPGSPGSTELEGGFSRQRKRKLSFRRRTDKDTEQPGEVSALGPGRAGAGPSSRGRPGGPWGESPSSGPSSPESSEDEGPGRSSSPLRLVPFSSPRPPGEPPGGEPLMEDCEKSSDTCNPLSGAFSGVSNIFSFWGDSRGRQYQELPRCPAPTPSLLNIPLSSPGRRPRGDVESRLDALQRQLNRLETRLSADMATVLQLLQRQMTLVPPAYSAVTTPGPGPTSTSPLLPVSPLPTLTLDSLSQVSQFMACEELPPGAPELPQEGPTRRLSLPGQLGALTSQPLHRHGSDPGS

Point of comparison: `CCN(C(=O)COC(=O)c1[nH]c(C)c(C(C)=O)c1C)C1CCS(=O)(=O)C1` (centres unmarked), “hERG current change (%, negative = inhibition) at 10uM” value -8.32%. Against it:
- O=C(CN1N=C(c2ccccc2)CCC1=O)NCc1ccco1 — higher, 0.243%
- COc1cccc(NC(=O)C2C3C=CC(C3)C2C(=O)O)c1 (centres unmarked) — higher, 8.61%
- Cc1ccc(Cc2nnc3n(-c4cccc(C)c4)nc(C(=O)c4ccccc4)n3c2=O)cc1 — higher, -3.85%
- CN1CCC(OC(=O)c2ccc(Br)cc2)CC1.Cl — lower, -41.9%
- CN1CCN(C(=S)c2ccc(Br)cc2)CC1 — lower, -35.9%
- CN1CCC(=C(c2ccccc2)c2ccc(Br)cc2)CC1.Cl — lower, -68.3%
- C=CCNc1scc(-c2ccccc2)[n+]1CC=C.[Br-] — lower, -21.4%
- C/C=C/C(=O)N1c2ccccc2C(C)=CC1(C)C — higher, 3.41%
- COC(=O)c1[nH]c2cccc(OC)c2c1NC(=O)C(C)N1CCC(C)CC1 (centres unmarked) — lower, -21.6%
- CCN(CC)c1ccc(C(=O)OCC(=O)Nc2sccc2C#N)cc1 — higher, 12.2%
- Cc1ccc2cc(S(=O)(=O)NCCC(=O)O)ccc2c1 — higher, -2.04%
- Cc1cc(C)c2nc(N3CCC(C(=O)NCc4ccccn4)CC3)sc2c1 — lower, -25.3%
- CCC(CC)c1nnc(NC(=O)C2CCN(C(=O)c3ccco3)CC2)s1 — higher, 20.1%
- CCc1nnc(NC(=O)C2CCN(C(=O)c3ccco3)CC2)s1 — higher, -0.31%
- Cc1cc(=O)n2nc(N3CCC(C(=O)NCc4cccnc4)CC3)sc2n1 — higher, 7.16%
- Cc1cc(C)c2nc(N3CCCC(C(=O)N4CCC(C(N)=O)CC4)C3)sc2c1 (centres unmarked) — lower, -19.3%
- Cc1cc(C)c2nc(N3CCC(C(=O)NCCCN4CCCCC4)CC3)sc2c1 — lower, -37.2%
- Cc1cc(C)c2nc(N3CCC(C(=O)NCCN4CCOCC4)CC3)sc2c1 — lower, -10.5%
- CCC(C)Sc1nnc(NC(=O)C2CCN(C(=O)c3ccco3)CC2)s1 (centres unmarked) — lower, -57.2%
- Cc1cc(C)c2nc(N3CCC(C(=O)NCCCN4CC(C)CC(C)C4)CC3)sc2c1 (centres unmarked) — lower, -71.8%
- Cc1cc(C)c2nc(N3CCC(C(=O)NCc4cccnc4)CC3)sc2c1 — lower, -79%
- Cc1cc(C)c2nc(N3CCC(C(=O)N4CCN(c5ncccn5)CC4)CC3)sc2c1 — higher, -0.141%
- Cc1cc(C)c2nc(N3CCC(C(=O)N4CCCC4)CC3)sc2c1 — lower, -67.7%
- COC(=O)[C@@]12CCCN1[C@H](c1ccc(-c3ccccc3)cc1)[C@H]1C(=O)N(C)C(=O)[C@H]12.O=C(O)C(F)(F)F — lower, -14.2%
- O=C1Cc2cc(S(=O)(=O)NCc3ccccc3Cl)cc3c2N1CCC3 — higher, 6.14%
- Cc1ccc(/C=C2\SC(=S)N(c3cccnc3)C2=O)o1 — higher, 6.67%
- CCOC(=O)c1ccc(NC(=O)c2nc[nH]c2C(=O)N2CCc3ccccc3C2)cc1 — higher, 0.122%
- CC(C)CNc1nc(N)c([N+](=O)[O-])c(N2CCCCCC2)n1 — higher, -0.987%
- CC1(C)SC2c3ccccc3C(=O)N2[C@@H]1C(=O)NC1CC1 (some centres unmarked) — higher, 9.97%
- Cc1nc([N+](=O)[O-])cn1CC(=O)c1ccc(F)cc1 — higher, 10.5%
- CCNc1nc(SCC(=O)Nc2ccc(Cl)c(Cl)c2)nc(N(C)C)n1 — higher, 14.8%
- CCOc1ccc(-c2cc(C(=O)N/N=C/c3ccc(O)cc3)c3ccccc3n2)cc1 — higher, 4.93%
- Cc1c(C(=O)N/N=C/c2ccccn2)nnn1-c1nonc1N — lower, -15.6%
- Cc1cc(C)c2nc(N3CCN(C(=O)c4ccco4)CC3)sc2c1 — lower, -28.5%
- O=C(Nc1nc2ccccc2s1)C1CCN(C(=O)c2ccco2)CC1 — lower, -41.9%
- Cc1nnc(NC(=O)C2CCN(C(=O)c3ccco3)CC2)s1 — higher, 13.4%
- Cc1cc2nc(N3CCN(C(=O)c4ccco4)CC3)sc2cc1C — higher, 0.152%
- Cc1cccc2sc(NC(=O)C3CCN(C(=O)c4ccco4)CC3)nc12 — lower, -71.6%
- Cc1cc(C)c2nc(N3CCC(C(=O)N4CCN(C(=O)c5ccco5)CC4)CC3)sc2c1 — lower, -77.1%
- C=CCOC(=O)C1=C(C)NC(C)=C(C(=O)OCC=C)C1c1ccc(C)o1 — lower, -27.4%
- O=C(Cc1ccccc1)NCC(=O)N1CCCCCC1 — higher, 9.71%
- CN(C/N=C(\N)N[N+](=O)[O-])S(=O)(=O)c1ccccc1 — higher, 19.4%
- COC(=O)C1=CO[C@@H](O[C@@H]2O[C@H](CO)[C@@H](O)[C@H](O)[C@H]2O)[C@H]2[C@@H]1C(=O)C[C@@H]2C — higher, 23.3%
- COC(=O)c1ccc(CSc2nc3sc(C)c(C)c3c(=O)[nH]2)cc1 — higher, 0.764%
- Nc1c(C(=O)c2ccccc2)sc2nsc(SCCN3CCOCC3)c12 — higher, 18.1%
- CCn1cc(CN2CCN(Cc3ccc(OC)c(C)c3C)C(CCO)C2)c(C)n1 (centres unmarked) — lower, -23.1%
- CCOc1ccc(CN2CCN(Cc3c(C)nn(CC)c3C)CC2CCO)cc1 (centres unmarked) — lower, -45%
- CCOc1ccc(CN2CCN(Cc3cn(CC)nc3C)CC2CCO)cc1 (centres unmarked) — lower, -62%
- CCn1ncc(CN2CCN(Cc3cccc(OC)c3)C(CCO)C2)c1C (centres unmarked) — higher, 7.07%
- CCOc1ccc(CN2CCN(Cc3cnn(CC)c3C)CC2CCO)cc1 (centres unmarked) — lower, -67.8%
- CCn1cc(CN2CCN(Cc3cccc(OC)c3)C(CCO)C2)c(C)n1 (centres unmarked) — lower, -14.4%
- CC1CCCC(C)N1C(=O)C1CC(c2ccc(F)cc2)=NO1 (centres unmarked) — higher, -7.79%
- O=C(N/N=C/c1ccncc1)c1cc(-c2ccc(Br)s2)[nH]n1 — lower, -12.4%
- Cc1ccc(S(=O)(=O)NCCSCc2ccco2)cc1 — higher, -4.42%
- Cc1ccc2c(c1)N(C(=O)CCC(=O)NCc1ccccn1)CC(C)O2 (centres unmarked) — higher, -7.23%
